Screens from PubChem.
Compounds with a hit are over-represented: about 0.65% of the library has one in this group of screens.
Sa RN4220 lethal = S. aureus RN4220 growth inhibition. inhibition, % (test concentration not listed). AID 1259311. 0.33% of 330,000 active. OD600, 16 h; in the data active means inhibition above about 85%;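 further: plate controls were untreated cells for no effect and reference antibiotic for full effect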
ugtP null kill = compounds lethal to S. aureus RN4220 ugtP deletion mutant. growth inhibition, % (test concentration not listed). OD600 growth, 16 h. 0.54% of 330,000 active; in the data active means growth inhibition above about 68%;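 further: plate controls were untreated wells for no effect and antibiotic for full effect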
BJeLR viability = kills HRASV12-expressing BJeLR cells; BJeLR (HRASV12) viability, CellTiter-Glo ATP luminescence, 48 h; inhibition, % (concentration not given with the values); 0.17% of 300,000 active; AID 1554; in the data active means inhibition above about 50%
Numbers without * were called inactive; x = no result shown.

SMILES	Sa RN4220 lethal	ugtP null kill	BJeLR viability
Cc1ccc(C(=O)Sc2cccccc2=O)cc1	34	40	104*
CCOC(=O)c1sc2nc(C)nc(N3CCN(S(=O)(=O)c4ccccc4)CC3)c2c1C	2	12	x
O=c1[nH]nc(-c2ccc([N+](=O)[O-])o2)c(=O)[nH]1	6	17	x
CCCCn1c(SCC(=O)Nc2nccs2)nc2ccccc2c1=O	5	5	-3
COc1cc(C=CC(=O)O)cc(S(=O)(=O)NCCCC(=O)O)c1OC	2	-1	x
CCc1ccn2cc(-c3cc(-c4ccccc4)no3)nc2c1	5	-12	8
COc1ccc2[nH]c(=O)c(CN(Cc3cccs3)S(=O)(=O)c3cccc4nsnc34)cc2c1	8	-10	52*
Cc1cc(C)c(NS(=O)(=O)c2ccc3c(c2)NC(=O)CCS3)c(C)c1	55	3	9
O=C(COc1ccc(Cl)cc1)Nc1nnc(-c2ccc3c(c2)CCCC3)o1	100*	96*	-10
COc1cccc(/C=N/Nc2ncnc3scc(-c4ccccc4)c23)c1O	x	x	70*
CC1=C(C(=O)O)N2C(=O)C(NC(=O)c3ccc(F)cc3)C2SC1 (stereo not given)	18	29	x
COc1ccc(-c2n[nH]c(C(F)(F)F)c2-c2cc3ccccc3o2)c(O)c1	100*	100*	-3
CC1CN(S(=O)(=O)c2ccc(C(=O)Nc3nnc(-c4ccccn4)o3)cc2)CC(C)O1 (stereo not given)	8	-5	2
FC(F)(F)c1ccc(C=NN2CCN(Cc3ccccc3)CC2)cc1	6	30	x
CC1(C)c2[nH]c3ccccc3c2C[C@@H]2C(=O)N(Cc3ccccc3)C(=O)N21	x	x	10
CC(=O)Nc1ccc(S(=O)(=O)Nc2cccc3cccnc23)cc1	3	2	-1
O=C(c1ccccc1)N1CCN(c2ccc(NCc3ccc4c(c3)OCO4)cc2)CC1	17	2	-4
CCc1c(C)c(C#N)c2[nH]c3ccccc3n2c1=S	93*	92*	27
COc1ccccc1Nc1nc(N)nc(-c2cc3ccccc3o2)n1	5	0	-9
O=S(=O)(CCN1CCSCC1)c1ccc(Cl)cc1	2	9	-3
CCOC(=O)/C(=C/C=C1\Sc2cc(C)c(C)cc2N1CC)C(C)=O	13	8	-4
Nc1nc(NCc2ccco2)nc(N2CCCC2)c1[N+](=O)[O-]	8	-9	12
COc1ccccc1CC(=O)NN1C(=O)NC2(CCC(C)CC2)C1=O (stereo not given)	3	-2	x
O=C1/C(=C\c2ccc(O)c(O)c2)SC(=S)N1Cc1ccccc1	76	99*	-3
Cc1ccc(CNC(=O)COC(=O)C2CC2)cc1	4	7	x
SMILES	Sa RN4220 lethal	ugtP null kill	BJeLR viability
O=C(NCc1cccs1)NC1CCCCC1	0	1	1
O=C(CCN1C(=O)/C(=C/c2ccccc2Cl)SC1=S)Nc1ccccn1	-4	-8	-8
O=C(O)CCCN1C(=O)/C(=C/c2cn(-c3ccccc3)nc2-c2cccs2)SC1=S	50	83*	7
Oc1c(I)cc(I)c2cccnc12	95*	96*	4
COCCN(C(=O)CNC(=O)c1ccco1)C(C(=O)NC1CCCC1)c1ccc(OC)c(OC)c1 (stereo not given)	5	3	-9
CCOC(=O)C1CCN(c2c(C(=O)c3ccccc3)cnc3ccc(Cl)cc23)CC1	55	100*	-15
CC[n+]1c(/C=C/N(C)c2ccccc2)n(-c2ccccc2)c2ccc(-c3nc4ccccc4s3)cc21	100*	101*	91*
CC(C(=O)NC1C(=O)N2C(C(=O)O)=C(CSc3nnnn3C)CSC12)n1cc(Cl)cn1 (stereo not given)	100*	100*	-14
Cc1nc(N2CCCCC2)sc1C(=O)c1cccc([N+](=O)[O-])c1	x	x	2
CN1CCC(=O)N([C@H](CSc2ccc(Br)cc2)c2ccccc2)CC1	x	x	-6
CCCC(=O)Nc1ccc(S(=O)(=O)N2CCCC2)cc1	0	-1	10
CC(C)(C)C(=O)NC(=S)NNC(=O)c1sc2ccccc2c1Cl	94*	97*	16
N#CC(C#N)=C(Nc1ccc(F)cc1)SCc1cccc(Br)c1	100*	96*	37
CC(C)CC(=O)NC(=S)Nc1ccc(NC(=O)c2ccco2)cc1	4	89*	-1
COc1ccc2cc(C(c3nnnn3C3CCCC3)N3CCc4ccccc4C3)c(=O)[nH]c2c1 (stereo not given)	2	-1	1
O=[N+]([O-])c1ccc(C(O)C(CO)NC(=S)Nc2ccccc2)cc1 (stereo not given)	9	39	3
CCc1nnc(NC(=O)CSc2nc3c([nH]c4ccccc43)c(=O)n2CCOC)s1	1	11	-14
Cc1ccccc1-n1c(SCC(N)=O)nc2sc(-c3ccccc3)cc2c1=O	-16	-1	0
CC(C)NC(=O)c1ccccc1NC(=O)CS(=O)(=O)Cc1ccccc1	4	-3	2
O=C(O)c1cccc(NC(=S)NC(NC(=O)c2cccc([N+](=O)[O-])c2)C(Cl)(Cl)Cl)c1 (stereo not given)	5	0	-2
CC1Oc2cc3c(-c4c(O)cc(O)c5c(O)c6c(cc45)OC(C)C(C)C6=O)c(O)cc(O)c3c(O)c2C(=O)C1C (stereo not given)	98*	98*	0
Cc1c(OCC(=O)N2CCC(C(=O)O)CC2)ccc2c3c(c(=O)oc12)CCC3	0	-11	-1
CCn1cc(C(=O)O)c(=O)c2ccc(C)nc21	0	66	5
CCOC(=O)N1CCN(c2ccc(C(=O)c3cccc(F)c3)cc2)CC1	4	13	-3
C=CCc1cc(/C=C2/NC(=O)N(CC)C2=O)cc(OCC)c1OCc1ccc(C(=O)O)cc1	20	-3	3
SMILES	Sa RN4220 lethal	ugtP null kill	BJeLR viability
O=C(NC(CO)C(O)c1ccc([N+](=O)[O-])cc1)C(Cl)Cl (stereo not given)	89*	96*	1
O=C(N/N=C/c1cccc(Oc2ccccc2)c1)c1ccccc1F	x	x	-4
Cc1ccccc1Cn1c2ccccc2c2cnn(CC(=O)NCc3ccccn3)c(=O)c21	1	-1	3
Cc1cc(C)c2[nH]c(O)c(N=NC3=NC(=O)CS3)c2c1	5	10	2
O=C(COc1ccc(Br)cc1)NC(=S)Nc1ccccc1N1CCOCC1	-6	-4	-9
Clc1ccc(-n2nnnc2Sc2ncnc3sccc23)cc1	23	51	31
COC(=O)c1ccc(S(=O)(=O)c2ccc([N+](=O)[O-])cc2)cc1	x	x	-1
CC(CN1C2=NCC(C(C)C)N2CC1Cc1ccc(O)cc1)NC(=O)CCC1CCCCC1 (stereo not given)	7	1	x
CN(N=Cc1ccc(Cl)cc1Cl)c1ncc(Cl)cc1C(F)(F)F	-1	54	x
CCCCC(=O)NC(=S)Nc1ccc(S(=O)(=O)N2CCCC2)cc1	5	94*	0
COCc1cc(C)nc(N2CCOCC2)c1C#N	3	13	-4
CO/N=C(\Cn1ncc(N2CCCC2)c(Br)c1=O)c1ccc(Cl)cc1	x	x	-6
O=C(NC1CCCCCC1)C1CCCN1S(=O)(=O)c1cccc2cccnc12 (stereo not given)	7	-11	2
O=C1C=C(NCc2ccccc2)c2ccccc2C1=O	92*	92*	1
